In PubChem BioAssay (NCI) one finds growth data, which are given here for 40 molecules.

Values joined by “and” are separate entries in the source; they are usually repeats but may differ in a detail not shown here. Equal values may be shown once. The panel holds about 83,000 compounds, 20% with a hit somewhere; the sample as a whole holds those more often.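 48-hour exposure, single concentration, 96-well plates; percent growth endpoint where 0 means no net growth. Active: below 10.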 A number with no mark means an inactive call. Active and inactive are the calls of the source.

The subject of the test is HL-60(TB) leukemia. The experiment in a line: NCI-60 one-dose screen, 48 h (100 = growth as untreated, 0 = no growth, -100 = all killed). The conditions noted are these: 10 µM unless noted.
Regarding `COC(=O)CCCNS(=O)(=O)c1cc(C(=O)Nc2ccc(NC(=O)c3cc(S(=O)(=O)NCCCC(=O)OC)c(O)c(O)c3O)cc2)c(O)c(O)c1O`, the growth is 68%.

On to `COc1cccc(CNc2ccc3ncnc(Nc4ccc(F)c(Cl)c4)c3c2)c1`, for which the growth is 93.6%.

In the case of `O=C1c2cccnc2C(=O)c2c1c(C(=O)OCCN1CCCCC1)c1ccccn21`, the growth was -46.5% (active).

As to `N=C(N)c1ccc(-c2ccc(/C=C/c3ccccc3)s2)cc1`, the growth is -39.5% (active).

Consider `CCCCCC(=O)N1c2ccccc2NC2=C(C(=O)CC(c3ccc(OC)c(OC)c3)C2)C1c1ccc(C(F)(F)F)cc1` (stereo not given), for which the growth is 45.4%.

Regarding `Cc1c2c(cc[n+]1Cc1ccc(F)cc1)c1ccc(OCc3cccc(F)c3)cc1n2Cc1cccc(F)c1`, the growth was -49.3% (active).

With `Cn1ccc2c(c1=O)C(=O)c1nccc3c1c-2nc1ccccc13`, the growth is -67.4% (active).

`Cc1nc2ccc(-n3ncc(C(=O)c4cc5ccccc5[nH]4)c3N)cc2[nH]1`: the growth was 36.5%.

For the molecule `CC(C)OC1OC(OC(C)C)C(OC(C)C)OC1OC(C)C` (stereo not given), the growth is 87.2%.

As for `Cc1cccc(NC2=C(C#N)C(=O)NC3(CCCC3)S2)c1`, the growth was 89.7%.

In the case of `CC1CN(Cc2ccco2)C(=S)N(c2ccccc2)C1=O` (stereo not given), the growth is 61.3%.

Consider `CN1CCN(CCCOc2cccc3nc(Nc4ccc(Cl)c(F)c4)ccc23)CC1`, for which the growth is 61.9%.

Take `Cc1ccc(NS(=O)(=O)c2ccc(C)cc2)cc1`: the growth is 87.5% and 114%.

For `Cn1cc(C(=O)c2nc(-c3c[nH]c4ccccc34)no2)c2cc(F)ccc21`, the growth was -6.73% (active).

Consider `CC1=C/C(O)CC(=O)Cc2nc(co2)C(=O)N2CCC=C2C(=O)OC(C(C)C)C(C)/C=C\C(=O)NC/C=C\1` (stereo not given), for which the growth is 56.4%.

With `Nc1cc(N)ncn1`, the growth was 47.3%.

For `O=C1CC(=NCC(=O)n2c(-c3ccccc3)nc3ccccc32)NN1`, the growth was 107%.

On to `COc1ccc(-c2nc3sc4c(c3c(=O)[nH]2)CCCC4)c2ccccc12`, for which the growth is -24.7% (active).

With `CCc1ccc(Oc2cn[nH]c2-c2ccc(OCCc3ccc(F)cc3)cc2O)cc1`, the growth is 111%.

Turning to `O=C(Nc1cccc2ccccc12)NC1CC1`, the growth was 108%.

`CC#CC#Cc1cccc(=O)o1`: the growth was 18.1%.

Take `CC(=O)[C@@H]1CCC=C2CC[C@]3(C)[C@@H](CC[C@@H]4[C@@]5(C)CCCNC(C)(C)[C@@H]5CC[C@]43C)[C@H]21`: the growth was -12.3% (active).

As to `CCOC(=O)c1c(C)c2c(n1C)CSc1cc(C(=O)c3ccccc3)c(=O)[nH]c1-2`, the growth was 74.7% [100 µM].

As for `O=C(CCC(C(=O)c1ccccc1)c1ccccc1)c1ccccc1` (stereo not given), the growth is 28.1%.

With `COc1ccc(-n2nnc(C(=O)O)c2-c2cc(OC)c(OC)c(OC)c2)cc1`, the growth is 98.8%.

Take `COCCn1cc(-c2nc(-c3cccnc3)cs2)c2cc(F)ccc21`: the growth is 93.4%.

`Oc1c(Br)cc(Cl)cc1C(c1cc(Cl)cc(Br)c1O)C(Cl)(Cl)Cl`: the growth was 9.73% (active).

Consider `COc1ccc(/C=C\c2nc3ccccc3s2)cc1OP(=O)(O)O`, for which the growth is -1.37% (active).

Take `O=C(/C=C/CN1CCCCC1)Nc1cc2c(Nc3ccc(F)c(Cl)c3F)ncnc2cc1OCCOC(F)F`: the growth was 17.9%.

Turning to `O=C(Nc1ccc(-c2nc3cc4ccccc4cc3[nH]2)cc1)c1cccc(Br)c1`, the growth was 42.3%.

With `COc1ccc([C@H]2[C@@H](F)C(=O)N2c2cc(OC)c(OC)c(OC)c2)cc1F`, the growth was -14.7% (active).

`CCOC(=O)c1csc(N)n1`: the growth was 95.1% and 98.1%.

On to `Cc1cc(N=Nc2ccc(C)c(N=Nc3cc(C)c(N)cc3N)c2)c(N)cc1N`, for which the growth was 99.9% and 82.5%.

As for `CCCCCCCCCCCC(=O)OCCNC(=O)C[n+]1ccccc1`, the growth was 100%.

Regarding `O=c1[nH]cnc2c1ncn2C1OC(CO)C(O)C1O` (stereo not given), the growth was 97.1% and 89.3% and 101%.

As to `Cc1cc(N=Nc2ccc(-c3ccc(N=Nc4ccc(O)c(C(=O)O)c4)cc3)cc2)c(N)c(N=Nc2ccc(C(=O)O)cc2)c1N`, the growth is 81%.

Take `Cc1cccc(/C=C\C(=O)c2ccccc2)c1`: the growth was 98.8% and 58.7%.

As to `O=C(CN1CCCCC1)Nc1nc(-c2cc3ccccc3oc2=O)cs1`, the growth was 93.8%.

`NC(N)=NN=C(c1ccccc1)c1ccccc1`: the growth is -8.59% (active).

On to `CCNC(=O)c1ccc2c(c1)nc(-c1ccc(Cl)cc1)n2-c1cc(C(C)(C)C)[nH]n1`, for which the growth is 4.73% (active).
